PKA-R2B act: activators of human PKA-R2B complex; activation, % at 11.4 µM; PKA-R2B holoenzyme dissociation, Cy5-IP20 fluorescence polarization; R2B truncated from residue 108, S112A mutant; 0% DMSO only, 100% 113 µM cGMP; 340,000 compounds, 0.079% hits; P22694+P31323; AID 504700;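 active = activation above a cutoff set at the mean over all compounds plus 3 SD, cut at about 18% in these data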;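 also: higher means more holoenzyme dissociation and a rise in polarization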
PKA-R1A activ: PKA-R1A complex activation; P00514+P68181; PKA-R1A dissociation, Cy5-IP20 fluorescence polarization; scaled: DMSO 0%, 113 µM cGMP 100%; activation, % at 11.4 µM; 340,000 compounds, 0.083% hits; AID 504707;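 active = percent activation above the mean of all tested compounds plus 3 SD, cut at about 19% in these data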;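 also: higher means more PKAc released from R1A so a rise in polarization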
Yeast superoxide: caloric restriction mimetics inhibiting age-related superoxide in yeast. S. cerevisiae aged cells, superoxide DHE fluorescence; active compounds read low. superoxide response (% of plate mean), % at 10 µM. 330,000 compounds, 0.18% hits;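 active = superoxide response under a set limit, about three screen SD below normal, cut at about 65% in these data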;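 also: yeast aged for seven days with compound at 30 °C before DHE staining; 100% = average MFI of all compound-treated wells on the plate with controls excluded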
PolyA inhibitor: yeast polyadenylation inhibition. S. cerevisiae SKY197-pL101 polyadenylation reporter, beta-gal luminescence; efflux-impaired pdr1/pdr3 knockout yeast; score 100 = 6 SD above DMSO. activity score, % at 12 µM. 300,000 compounds, 0.02% hits. AID 1875;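 active = lowest replicate activity score at least 50, where 100 means six control SD above control mean; inconclusive = lowest score under 50 but half or more replicates reach 50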;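 also: yeast exposed to compound for 9 h at 30 °C; higher score means more reporter readthrough which indicates perturbed polyadenylation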
V-ATPase pH: regulators of yeast V-ATPase proton transport; S. cerevisiae, pHLuorin cytosolic pH fluorescence; response, % at 10 µM; 350,000 compounds, 0.37% hits; AID 504577; in the data active = response mostly above about 7.3%, no sharp cut-off; inactive = mostly below about 5.4%; also: actives read high
GASC-1 inh: human JMJD2C demethylase inhibition; Q9H3R0; GST-JMJD2C(1-420) H3K9me3 demethylation, DELFIA europium; inhibition, % at 2.35 µM; 330,000 compounds, 0.069% hits; AID 2099;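 active = more than half of a compound's replicate wells show inhibition beyond 50%, single wells judged on their own value; inconclusive = some, but no more than half, of replicates pass 50% inhibition; inactive = no replicate passes 50% inhibition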;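 also: signal counts dimethyl H3K9 product captured on neutravidin plate; 0% = median of DMSO wells and 100% = 0.3 times that DMSO median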
Target sequence (Q9H3R0 1-420 limits assumed): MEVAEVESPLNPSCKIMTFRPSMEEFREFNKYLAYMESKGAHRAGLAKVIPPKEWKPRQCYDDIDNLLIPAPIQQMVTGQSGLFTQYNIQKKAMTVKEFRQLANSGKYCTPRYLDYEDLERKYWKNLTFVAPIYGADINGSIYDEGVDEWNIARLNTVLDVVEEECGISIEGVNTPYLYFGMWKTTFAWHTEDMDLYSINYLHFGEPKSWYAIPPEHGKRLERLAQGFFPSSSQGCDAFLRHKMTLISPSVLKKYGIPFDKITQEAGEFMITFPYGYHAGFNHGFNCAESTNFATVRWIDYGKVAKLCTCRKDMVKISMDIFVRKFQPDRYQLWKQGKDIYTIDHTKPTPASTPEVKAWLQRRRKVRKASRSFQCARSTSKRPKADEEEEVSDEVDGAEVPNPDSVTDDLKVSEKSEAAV
VATPase regulator: modulates yeast V-ATPase proton transport | shares compounds with V-ATPase pH | S. cerevisiae pHLuorin cytosolic pH | response, % at 10 µM | 980 compounds, 2% hits | AID 602197; in the data active = response above about 24%;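 also: plate controls were vehicle wells for no effect and positive control wells for full effect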
* marks the source's active call; other numbers are inactive results; ? = inconclusive; / = no result shown. This is a sample that favours compounds with a hit; in the whole collection about 0.78% have one here.

SMILES | PKA-R2B act | PKA-R1A activ | Yeast superoxide | PolyA inhibitor | V-ATPase pH | GASC-1 inh | VATPase regulator
Cc1ccccc1NC(=O)NC1CCCc2ccccc21 (stereo not given) | -5 | -17 | 100 | -12 | 2 | -4 | /
O=C(O)CN(c1cccc(C(F)(F)F)c1)S(=O)(=O)c1ccccc1 | 13 | -6 | 97 | 11 | 8.6* | -2 | -3
Cc1ccc(NC(=O)CN(C)S(=O)(=O)c2cccc3cccnc23)cc1C | 13 | -4 | 89 | 1 | -1 | -7 | /
Cc1ccc(S(=O)(=O)O/N=C2\CCCc3ccccc32)cc1 | 0 | -2 | 104 | 20 | 12* | -2 | -2
CCNC(=O)CSc1nc(-c2ccc(F)cc2)cs1 | -12 | 8 | 79 | -14 | 8.1* | 3 | 1
CCc1ccc(OC(=O)Cc2ccc(OC)c(S(=O)(=O)N3CCOCC3)c2)cc1 | -6 | 3 | 113 | / | -3 | 7 | /
O=C(O)c1ccccc1C(=O)OCC1CCC(=NO)CC1 (stereo not given) | 3 | 8 | / | / | 0 | / | /
COC(=O)c1cc(S(=O)(=O)Nc2cccc(C)c2C)cn1C | -4 | -11 | 96 | 2 | 11* | -12 | 6
O=C(NC(=S)NC1CCSC1=O)c1cccs1 (stereo not given) | 0 | 9 | 96 | 12 | 8.3* | 8 | 3
COc1ccc(NC(=O)COC(=O)c2ccc(S(=O)(=O)N(C)c3ccccc3OC)cc2)cc1OC | -2 | -5 | 74 | -1 | 8 | -8 | 0
CCn1cc(CN2CCCC(CO)(Cc3cccc(Cl)c3)C2)cn1 (stereo not given) | -4 | 1 | 91 | 23 | 13* | -3 | 1
CCOCC(=O)N1CCN(Cc2ccc3c(c2)OCO3)CC1 | -12 | 0 | 100 | 2 | 9.3* | -12 | 0
N#CCCN(Cc1cccnc1)S(=O)(=O)c1ccc(S(=O)(=O)NC2CCCCC2)cc1 | -3 | 1 | 95 | 11 | 8.6* | 10 | -3
C[C@@H](C(=O)N1CCN(Cc2ccc3c(c2)OCO3)CC1)n1nnc2ccccc2c1=O | -2 | 4 | 109 | 3 | 24* | 5 | 2
CC(NC(=O)c1ccc(F)cc1)C(=O)NC1=NCCS1 (stereo not given) | -13 | -21 | 97 | 15 | -4 | 9 | -2
C#CCOCCOCCOCCNc1nc(N2CCN(C(=O)[C@H]([C@@H](C)CC)n3cc([C@@H](N)CO)nn3)CC2)nc(N2CCN(C(=O)[C@H](CCCCN)n3cc([C@@H](N)CO)nn3)CC2)n1 | -15 | -5 | 123 | / | 2 | 14 | /
CC(C)(C)NC(=O)CSc1nc(-c2ccc(F)cc2)cs1 | -7 | 2 | 102 | -12 | 5 | 3 | /
COc1ccc(-n2ccn(CC(=O)Nc3ccc(OC)cc3OC)c(=O)c2=O)cc1 | -2 | 1 | 110 | -5 | 9.4* | 26 | 3
CC(=O)c1c(C(C)=O)c(C)n(-c2ccc(O)cc2)c1C | 12 | -3 | 82 | 5 | 20 | -8 | /
COc1ccc(NC(=O)CCCn2c(=S)[nH]c3ccccc3c2=O)cc1 | 1 | -4 | 97 | -5 | -3 | -5 | /
Cc1cc(-c2ccccc2)nc(N(C)NC(=O)c2ccc(Cl)cc2)c1S(C)(=O)=O | -5 | -5 | 106 | 6 | 18* | -1 | -3
COc1ccc(CCNC(=O)CCSc2nc(-c3ccco3)cc(C(F)(F)F)n2)cc1OC | 4 | -6 | 103 | 7 | 0 | -1 | /
Cc1cc(-c2ccccc2)nc(N(C)NC(=O)C(C)(C)C)c1S(C)(=O)=O | 0 | 3 | 93 | -5 | 0 | -16 | /
O=C1NC(c2ccccc2)Nc2c1sc(=S)n2-c1ccccc1 (stereo not given) | -1 | 7 | 121 | 2 | -1 | -17 | /
CCn1c(SCC(=O)NC2CCCC2)nnc1-c1c[nH]c2ccccc12 | -8 | 2 | 99 | 17 | 13* | 6 | 2
Cc1cc2nc3c(=O)n(CCc4ccccc4)c(=O)[nH]c3nc2cc1N | -6 | -14 | 93 | 8 | -2 | -6 | /

From PubChem
